Drawing on PubChem BioAssay, this text covers composite z-score for 25 compounds.

Molecules are shown by their SMILES.

This test deals with Alpha-bungarotoxin (Bungarus multicinctus) (UniProt P60615). Put plainly: alpha-bungarotoxin binders on microarray, profiling panel, artefact control for SMM control protein annotation, biochemical, small-molecule microarray, Alexa647 label, 635/667 nm fluorescence (AID 1117). Particulars: alpha-BTX-A647 binding fluorescence, higher = more signal.
Chain of Alpha-bungarotoxin (Bungarus multicinctus) (P60615 whole entry, looked up): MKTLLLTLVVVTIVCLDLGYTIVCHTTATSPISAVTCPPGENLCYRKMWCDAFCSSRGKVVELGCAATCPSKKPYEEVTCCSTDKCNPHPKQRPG
For `COCCOC(=O)N1C(=O)[C@@]2(c3cc(C#CCCO)ccc31)[C@H](C(N)=O)[C@H]1C(=O)O[C@H](c3ccccc3)[C@H](c3ccccc3)N1[C@@H]2c1ccccc1OCCO`, the composite z-score was found to be 2.08.

For the compound `CC1CC/C=C\[C@H]2OC34C=CCN(C(C)(C)C)C(=O)[C@H]3N(CCCO)C(=O)[C@@H]4C2C(=O)O1` (stereo not given in full), the composite z-score is -1.18. The figure for `COc1ccc([Si](C)(C)[C@H]2[C@H](CC(=O)N3Cc4ccccc4C[C@H]3CO)O[C@@]3(C(=O)N(C)c4ccccc43)[C@@H]2C)cc1` is 2.48; for `Cc1ccc(S[C@]2(C(=O)NCCCN(C)C)CC(=O)N(C3Cc4ccccc4C3)[C@@H]2c2ccc(CO)cc2I)cc1` it is 0.651; for `O=C1O[C@H](c2ccccc2)[C@H](c2ccccc2)N2[C@H]1[C@@H](C(=O)N1CCN(c3ncccn3)CC1)[C@]1(C(=O)Nc3ccc(C#CCCO)cc31)[C@H]2c1ccc(O)cc1` it is 1.55. The result for `[N-]=[N+]=Nc1ccccc1C[C@]1(C(=O)N2CCOCC2)N=C(c2ccc(OCCCO)cc2)O[C@H]1c1ccccc1N=[N+]=[N-]` reads 1.84; that for `COc1ccc(C(=O)Nc2ccc(CN3C(=O)[C@@]4(O[C@@H](CCn5cc(CCO)nn5)[C@H]([Si](C)(C)c5ccc(OC)cc5)[C@H]4C)c4ccccc43)cc2)cc1`, 0.829; that for `NC(=O)NCC#Cc1ccc2c(c1)[C@]1(C(=O)N2)[C@H](c2ccc(OCCO)cc2)N2[C@H](c3ccccc3)[C@H](c3ccccc3)OC(=O)[C@H]2[C@@H]1C(=O)NC[C@H](O)c1ccccc1`, 0.502. The figure for `O=C1[C@H]2C=C(I)[C@H](C[C@@H]2c2ccccc2)[C@@]12CO2` is 0.0292; for `CC(C)NC(=O)[C@@H]1c2ccccc2C(=O)N(Cc2ccc(OC(F)(F)F)cc2)[C@H]1c1ccc(CO)cc1` it is 0.589; for `COc1ccc([Si](C)(C)[C@H]2[C@H](CC(=O)N3Cc4ccccc4C[C@H]3CO)O[C@@]3(C(=O)N(c4ccccc4)c4ccccc43)[C@@H]2C)cc1` it is 1.69. Turning to `CC(C)(C)N1CC=CC23O[C@@H]4/C=C\CCCOC(=O)C4[C@H]2C(=O)N(CCCO)[C@@H]3C1=O` (stereo not given in full), the composite z-score was -1.62. The figure for `O=C1C2C=CC(C(O)c3ccc([N+](=O)[O-])cc3)N(Nc3ccccc3F)C2C(=O)N1c1ccccc1` (stereo not given) is 1.06. The figure for `COc1ccccc1CN1C(=O)c2ccccc2[C@](Cc2ccccc2I)(C(=O)NCC(C)C)[C@@H]1c1ccc(CO)cc1` is 0.237; for `C=C(CCCC)/C(=C/C[C@H](OC(=O)c1ccncc1)c1ccc(OCCO)cc1)c1cnc2ccccc2c1` it is 2.52. Regarding `CCCC[C@H]1C[C@@H]1[C@@H]1N(C(C)=O)[C@H](c2cccc(OC)c2)CC12CC2`, the composite z-score amounted to 0.154. The figure for `O=C1O[C@H](Cc2ccccc2)[C@@H]2[C@H]3C=CCCC=C3CN2[C@H]1Cc1ccc(O)cc1` is -0.224; for `COCCOC(=O)N1C(=O)[C@@]2(c3cc(C#CCC(C(=O)OC)C(=O)OC)ccc31)[C@H](C(=O)Nc1nc3ccccc3s1)[C@H]1C(=O)O[C@H](c3ccccc3)[C@H](c3ccccc3)N1[C@@H]2c1ccc(OCCO)cc1` it is 0.752. With `CCCCCCc1nc(Cc2cc(OC)c(OC)c(OC)c2)cc2c1[Si](C(C)C)(C(C)C)O[C@H]2c1ccccc1`, the composite z-score came to 0.889.

On to `COC(=O)c1cccc([C@H]2OC(=CC(=O)OC(C)C)C[C@@H](c3cccc(C(=O)OC)c3)O2)c1`, for which the composite z-score amounted to 0.866. The figure for `C=CC[C@]1(C(=O)NCC(O)CO)COC(c2ccc(OCCCO)cc2)=N1` (stereo not given in full) is -1.21; for `COC(=O)[C@@]1(Cc2ccccc2)[C@H]2c3cc(C(=O)N(C)C)n(Cc4ccc(C(F)(F)F)nc4)c3C[C@H]2CN1C(=O)c1ccccc1` it is 0.82; for `CCCNC(=O)[C@@]1(c2ccc([N+](=O)[O-])cc2)CC(=O)N(C(C)C)[C@@H]1c1ccc(CO)cc1` it is -0.276. The result for `C[C@@H]1NC(=O)C([C@@H](C)OCc2ccccc2)NC(=O)[C@@]23C(=O)N[C@@H](Cc4ccccc4)C2[C@H](C)[C@@]2(C)O[C@H]2C3/C=C/C/C=C\CNC1=O` (stereo not given in full) reads -0.0334; that for `CCOC(=O)C1=C[C@@H](C(C)(C)C)N(S(=O)(=O)c2ccc(C)cc2)[C@H]1c1ccc(C#N)cc1`, 1.09.
